MCF10A rereplic – DNA re-replication induction in MCF 10a cells. MCF 10A DNA re-replication, Hoechst nuclear intensity, 48 h. Potency, µM (highest dose often 46.1 µM), for the others: top-dose activity, positive = re-replication, hits mostly activators. hit rate 2.9% among 350,000; further: % of control where 0% means no effect; nearly all actives have a fitted effect of over 50% in size
SW480 rerep – DNA re-replication induction in SW480 cells; Potency, µM (top dose mostly 46.1 µM), inactives show top-dose re-replication activation, usual class: activators; hit rate 1.8% among 340,000; AID 624297; SW480 DNA re-replication, Hoechst DNA content imaging, 48 h; further: % of control where 0% means no effect; nearly all actives have a fitted effect of over 55% in size
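DNA re-replication was detected as more nuclei of elevated Hoechst intensity after 48 hr exposure to compound (23 nL pinned per well of 250 cells).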
KB-V1 cytotox – kills drug-selected multidrug resistant KB-V1 cells. KB-V1 MDR cells viability, CellTiter-Glo, 72 h. Potency, µM (titrated, usually from 46.1 µM), actives largely listed as cytotoxic. hit rate 3.4% among 400,000; further: on the % scale 0 is the no-effect control and ±100 the full control effect; nearly all actives have a fitted effect of over 60% in size
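KB-V1, DMEM (no phenol red) + 10% FBS; cpd pin-transferred, titration series; 72 h, 37 degrees C; CellTiter-Glo, luminescence. Data normalized, curve-fit.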
KB-3-1 tox – KB-3-1 parental cell cytotoxicity | hit rate 1.4% among 400,000 | KB-3-1 viability, CellTiter-Glo ATP luminescence, 72 h | Potency, µM (highest dose often 46.1 µM), hits mostly cytotoxic; further: on the % scale 0 is the no-effect control and ±100 the full control effect; nearly all actives have a fitted effect of over 60% in size
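Parental KB-3-1 adenocarcinoma cells in phenol-red-free DMEM with 10% FBS were pin-treated with compounds at several concentrations, incubated 72 h at 37 °C, and viability read by CellTiter-Glo luminescence; concentration-effect curves were fitted after normalization.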
PINK1 expr mod – modulators of PINK1 expression. PINK1 immunofluorescence, high-content cytometry, 24 h. Potency, µM (titrated, usually from 76.6 µM), for the others: top-dose activation (PINK1 increase), most hits filed as activators. hit rate 0.2% among 410,000. AID 624263; active means well fitted activation curve with a large enough effect; inconclusive means small, poorly fitted or top-dose-only effect; cell line not stated here; further: % of control where 0% means no effect; nearly all actives have a fitted effect of over 65% in size
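PINK1 protein, normally rapidly degraded, was detected by immunofluorescence after 24 hour compound treatment of a stable cell line. Titration data (5 concentrations) came from laser-scanning cytometry, with CCCP-treated wells as controls.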
Numbers without * were called inactive; i = inactive; ? = inconclusive; · = no result given; ! = not confirmed by another sample; [ ] = dose if it differs, or a comment. Compounds with a hit are over-represented: about 6.7% of the library has one in this group of screens. Unless noted, the call rests on the fitted dose curve; in most records, active means well fitted curve in the direction sought with a large enough effect; inconclusive means small, poorly fitted or top-dose-only effect, or another doubt; inactive means no such curve, though single readings can be large; an effect the other way counts as inactive or inconclusive. Potency means the concentration at half of the fitted maximal effect.

SMILES	MCF10A rereplic	SW480 rerep	KB-V1 cytotox	KB-3-1 tox	PINK1 expr mod
O=C(N/C=C/c1ccccc1)c1ccccc1	-15.5%	2.1%	?	i	-0.6%
O=C(Nc1ccc(NC(=O)c2cccs2)cc1)c1ccccc1	-1.1%	?	i	i	10.2%
CCOc1cc(C#N)c(NC(=O)c2cccnc2)cc1OCC	3.66µM*	5.17µM*	?	0.651µM*	?
COc1ccc(-c2nnc(SCC(=O)c3ccc(O)cc3O)o2)cc1	-3.6%	-7.4%	i	i	4.0%
O=C(N/N=C/c1ccc(O)cc1O)/C(=C/c1ccccc1)CCO	18.4µM*	?	?	i	0.5%
CCOC(=O)C(NC(=O)CCl)(Nc1sc(C)c(CC)c1C#N)C(F)(F)F (configuration not stated)	?	16.4µM*	?	i	-3.2%
Cc1cc(C)c2nc3sc(C(=O)N4CCOCC4)c(N)c3cc2c1	?	?	?	0.259µM*	1.5%
Cc1cc(C)nc(NC(=NCCc2c[nH]c3ccccc23)NC(=O)Nc2ccc(Cl)cc2)n1	27.9%	18.6%	8.2µM*	i	8.1%
COc1ccc(CCNC(=O)c2ccc(Br)cc2)cc1	4.5%	16.0%	i	i	0.0%
CCOc1ncccc1C(=O)N1CCN(c2cccc(C)c2C)CC1	?	0.731µM*	?	1.03µM*	0.5%
Cc1ccc(C(=O)Nc2c(C(=O)NCc3ccco3)cnn2-c2ccccc2)cc1	-0.6%	-4.4%	i	i	-0.7%[38.3 µM]
COc1ccccc1CCNCc1ccc(OC)c(OCc2ccccc2)c1	1.8%	?	4.61µM*	?	9.4%[38.3 µM]
CCOc1ccccc1Nc1nc2ccc(C)cc2n2cnnc12	-0.1%	-13.0%	?	i	10.7%
O=C(CN(C1CC1)S(=O)(=O)c1ccc(S(=O)(=O)NC2CCCCC2)cc1)Nc1ccccc1	9.1%	?	i	?	-2.2%
N#Cc1c(-c2ccccc2)c(-c2ccccc2)n(Cc2ccco2)c1NC(=O)c1cccs1	-4.7%	1.0%	5.62µM*	i	0.7%
O=C(CN(C(=O)c1ccc(Cl)cc1)C1CCCCC1)Nc1ccc(Cl)c([N+](=O)[O-])c1	7.3%	?	14.6µM*	i	?
Cc1ccc(-n2nc(CO)c(C(=O)NCc3cccs3)n2)cc1	·	·	·	·	-1.3%
COc1cccc(S(=O)(=O)N(C)C[C@H]2Oc3cc(Br)ccc3S(=O)(=O)N([C@@H](C)CO)C[C@H]2C)c1	·	·	9.2µM*	i	-1.6%
Cc1cccc(C(=O)N[C@H]2CC[C@@H](n3cc(C(=O)N4CCCC4)nn3)CC2)c1	·	·	·	·	0.4%
CCOCCCn1c(SCC(=O)/C(C#N)=C(\C)N)nc2ccccc2c1=O	-6.6%	-7.7%	8.2µM*	i	0.7%
Cc1ccc(S(=O)(=O)Nc2ccccc2C(=O)Nc2nc(-c3ccc(F)cc3)cs2)cc1	5.8µM*	?	2.59µM*	11.6µM*	?
CCc1ccc(CC2S/C(=C(\C#N)C(C)=O)NC2=O)cc1 (configuration not stated)	?	20.2%	7.31µM*	?	2.9%
CCOc1ccc(NC(=O)CSC2=Nc3ccccc3C3=NC(Cc4ccccc4)C(=O)N23)cc1 (configuration not stated)	·	·	i	i	-1.4%
Cc1ccc(NC(=O)CSc2nc(-c3cccs3)cc(C(F)(F)F)n2)cc1C	·	·	?	?	12.3%
COc1ccc(COc2cc(-c3cccc(OC)c3)nc3ccc(NC(=O)c4ccc(N(C)C)cc4)cc23)cc1	5.8µM*	9.2µM*	i	4.61µM*	8.7%
SMILES	MCF10A rereplic	SW480 rerep	KB-V1 cytotox	KB-3-1 tox	PINK1 expr mod
CCCCOCCCNC(=O)C[C@@H]1C[C@@]2(C(=O)OCC)CCC=C2N(Cc2ccc(Cl)cc2Cl)C1=O	·	·	18.4µM*	?	28.2%
C=CCn1c(Cc2cccs2)nnc1SCC(=O)Nc1ccc(OC)c(OC)c1	0.0%	-6.3%	23.1µM*	i	-3.1%
COc1ccccc1OCC(=O)N/N=C/c1cccc2cccnc12	13.3%	?	i	i	3.0%
Cc1nn(-c2ccc(F)cc2)c(Cl)c1/C=C1\C(=O)Nc2ccccc21	8.2µM*	?	13µM*	?	8.4%
CN1CCN(c2ncc3nc(-c4ccccc4)c(=O)n(CCC#N)c3n2)CC1	·	·	·	·	0.0%
CC(c1ccccc1)N1C(=O)C2C3CCC(C3)C2C1=O (configuration not stated)	0.2%	·	i	i	-0.3%
COc1ccc(S(=O)(=O)N2CCC(C(=O)NC(c3nc4ccccc4[nH]3)C(C)C)CC2)cc1 (configuration not stated)	?	9.0%	i	i	7.9%
COc1ccc(CNc2cccc3[nH]c(C(F)(F)F)nc23)cc1	42.6%	-4.8%	i	i	?
CCOC(=O)c1ccc(NC(=S)Nc2cccc(C)n2)cc1	?	4.4%	i	i	2.1%
Cc1ccc(-c2csc(-c3c[nH]c4ccccc34)n2)c(C)c1	14.6µM*	?	?	?	-2.3%
CC(C)(C)S(=O)N1Cc2cc(CO)ccc2[C@H]1CCO (some centres not stated)	·	·	i	i	2.0%
O=C(Cc1ccc(Cl)cc1)c1c[nH]c(C(=O)NCCCn2ccnc2)c1	1.84µM*	-80.6%	i	i	2.5%
C/C(=N\N=C1\NC(=O)C(CC(=O)Nc2ccc(C)c(Cl)c2)S1)C(C)(C)C (configuration not stated)	?	3.4%	i	i	-0.3%
CCOc1ccc(-n2c(SC(C)C)nc3c(c2=O)SCC3)cc1	19.0%	13.9%	2.91µM*	i	-3.0%
CC1CCCC(C)N1C(=O)c1cc2ncc(CCCl)cn2n1 (configuration not stated)	-4.9%	-9.2%	20.6µM*	i	-2.6%
CCOc1cc(C2NN=C(c3ccc(C)cc3)S2)ccc1O (configuration not stated)	18.4µM*	-7.3%	?	i	1.8%
C/C(=N\NC(=O)c1nnn(-c2nonc2N)c1CN1CCCCC1)c1ccccc1O	13.4%	14.6µM*	i	?	0.0%
CSc1nnc(CNC(=O)c2c(-c3ccccc3)noc2C)n1-c1ccc(F)cc1	·	·	·	·	0.7%
COc1cccc(-n2ccn(CC(=O)Nc3ccccc3F)c(=O)c2=O)c1	·	·	·	·	3.5%
CC(=O)c1ccc(NC(=O)c2ccc3c(c2)N(Cc2cccc(Cl)c2)C(=O)c2ccccc2S3(=O)=O)cc1	·	·	i	i	1.0%
CC(C)c1ccc(OCCCCCN2CCOCC2)cc1	?	0.9%	i	i	3.7%

Screening data as filed in PubChem BioAssay.
